Some of the results follow. Records with an inconclusive call do not appear. Calls of active or inactive are those of the source. The call rests on the fitted dose curve; in most records, active means well fitted inhibition curve with a large enough effect; inconclusive means small, poorly fitted or top-dose-only effect; inactive means flat fitted curve, though single readings scatter.
target: Dual specificity tyrosine-phosphorylation-regulated kinase 1A (Homo sapiens) (UniProt Q13627); assay: Assay for Inhibitors of Dual-Specificity Tyrosine-(Y)-Phosphorylation Regulated Kinase 1A (Kinase-Glo assay); details: recombinant DYRK1A, Kinase-Glo ATP depletion luminescence
From the text: NIH Molecular Libraries Probe Production Centers Network [MLPCN] NIH Chemical Genomics Center [NCGC] MLSCN Grant: 1R03MH084827-01 PI Name: Tom Misteli NCGC Assay Overview: The CMGC group of protein kinases which includes CDK-like kinases (Clk) and Dyks are essential kinases found in all eukaryotes. Clks have been implicated to play a role in the regulation of alternative splicing; while Dyrks, in particular over expression of Dyrk1A, has been linked to diseases as Down syndrome (DS; OMIM 190685) and Alzheimer disease (AD; OMIM 104300). Among the members of the CMGC group, the Clks and the Dyrks are very closely related therefore to determine validity and selectivity of an active compound observed in the CLK4 qHTS screen (AID:1770), a bioluminescent counter-screen against Dyrk1A was developed. In addition, potent and selective compounds against Dyrk1A were identified to further assess the role of this enzyme in DS and AD. Dyrk1A (Invitrogen, cat # PV3785) was assayed using ATP and DYRKtide (AnaSpec, cat# 62698) as substrates. Promega Kinase-Glo (cat# V6712) technology was used to detect the residual ATP following kinetic reaction. The Kinase-Glo Plus contains Ultra-Glo [5] luciferase and D-luciferin which generates a bioluminescence signal from the remaining ATP. No enzyme and harmine (Sigma, cat # 286044-1G), a compound shown to inhibit Dyrks were used as a positive control; while DMSO treatment was used as a negative control.
NCGC Assay Protocol Summary: Two uL/well of substrate solution (8uM Dyrktide, 2uM ATP, 25mM Tris-HCl pH 7.5, 10mM MgCl2 , 0.5mM EGTA, 5mM cystein, 0.01% Triton X-100 final concentration) was dispensed into 1536-well assay plates (Greiner, solid white, medium-binding plates) with Aurora Discovery BioRAPTR Flying Reagent Dispenser (FRD, Beckton-Dickenson). Compound solution (23 nL) was transferred to the assay plate using Kalypsys pin tool equipped with a 1536-pin tool. One uL/well enzyme solution (5nM Dyrk1A, 25mM Tris-HCl pH7.5, 10mM MgCl2, 0.5mM EGTA, 5mM cystein, 0.01% Triton X-100 final concentration) was then added using FRD yielding a total kinase reaction volume of 3uL/well. After 2 hours of room temperature incubation, 3uL Kinase-Glo detection reagent was added for a final assay volume of 6uL/well. The plates were spun for 30 seconds (1000 rpm) and incubated at ambient temperature for 2 minutes followed by a luminescence read using Perkin Elmer ViewLux plate reader at 3 seconds exposure time and 2x binning.

Potency, active:
c1coc(CCNc2ncnc3ccc(-c4ccc5c(c4)OCO5)cc23)c1 164 nM
Cc1nc(C)c(-c2ccc3ncnc(NCc4ncc[nH]4)c3c2)s1 5190 nM
Cc1nc(CNc2ncnc3ccc(-c4ccc5c(c4)OCO5)cc23)cs1 292 nM
CN(Cc1cncn1C)c1ncnc2ccc(-c3ccc4c(c3)OCO4)cc12 2600 nM

Reference: PubChem BioAssay AID2705 (National Center for Advancing Translational Sciences (NCATS), 2010)
